Bioassay records as filed in PubChem BioAssay.
HCV inh = blocks hepatitis C virus; Potency, µM (titrated, usually from 41.8 µM), inactives show top-dose activity change, negative = inhibition, actives largely listed as inhibitors; 340,000 compounds, 3.4% hits; Huh7.5.1 HCVcc-Cre infection, luciferase reporter, 44 h; active = well fitted inhibition curve with a large enough effect; inconclusive = small, poorly fitted or top-dose-only effect, or another doubt; inactive = no such curve, though single readings can be large or run the other way; also: potency is read from the fitted curve at half-maximal effect
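HCVcc-Cre virus at an moi near 0.5 was added right after compound to cells cultured 4 h from seeding (1,000 cells/well). Luciferase activity was determined 44 h later, 15 min after substrate addition at RT.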
FMDV inh = foot and mouth disease virus antiviral activity | Potency, µM (titrated, usually from 57.9 µM), inactives show top-dose activity change, negative = inhibition, hits mostly inhibitors | FMDV antiviral cell-based qHTS | 410,000 compounds, 1.2% hits; calls by dose curve; tested in HEK293T cells; also: read-out not given here; potency is read from the fitted curve at half-maximal effect; nearly all actives have a fitted effect of over 45% in size
VACV Venus inh = vaccinia inhibition (Venus reporter) | Vaccinia virus Venus reporter expression, fluorescence | Potency, µM (doses to about 36.5 µM), inactives show at the top dose activity change, negative = inhibition, most hits filed as inhibitors | 330,000 compounds, 0.46% hits | AID 720580; calls by dose curve; tested in A549 cells; also: potency is read from the fitted curve at half-maximal effect; nearly all actives have a fitted effect of over 30% in size
HCMV antiviral = blocks human cytomegalovirus replication | 410,000 compounds, 4.5% hits | activity change, negative = inhibition, % at 57.5 µM | AID 1259415 | HFF cells, HCMV-luciferase reporter, 72 h; stronger effect = lower value; in the data active = activity change below about -60%; inconclusive = no clear call, values can overlap the other calls; inactive = above about -39%
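Screen run at 2 compound doses on HFFs infected with reporter HCMV, MOI 1 PFU/cell. Luciferase activity from cell lysates at 72 h post infection gave inhibition relative to buffer-only and Salinomycin wells.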
Vaccinia mCherry = vaccinia inhibition (mCherry reporter); 310,000 compounds, 0.63% hits; Potency, µM (highest dose often 36.5 µM), for the others: at the highest dose activity change, negative = inhibition, actives largely listed as inhibitors; Vaccinia virus mCherry reporter infection, fluorescence; AID 720579; calls by dose curve; tested in A549 cells; also: potency is read from the fitted curve at half-maximal effect; nearly all actives have a fitted effect of over 35% in size
An asterisk follows results filed as active; i = inactive; ? = inconclusive; / = no result given; [ ] = dose if it differs, or a comment. Most compounds without a hit are left out; they make up all but 7.3% or so of the library. % is scaled to controls: 0 for no effect and ±100 for the full control effect.

SMILES | HCV inh | FMDV inh | VACV Venus inh | HCMV antiviral | Vaccinia mCherry
COc1ccc(-c2noc(CCCC(=O)Nc3cccc(Cl)c3C)n2)cc1 | / | ? | -12% | -77* | -7%
CCn1c(CCNC(=O)c2cccs2)nnc1SCC(=O)Nc1nc(-c2ccccc2)cs1 | -23% | 20µM* | / | 51 | /
Cc1ccc(C)c(S(=O)(=O)N2CCCC2CNC(=O)c2ccc([N+](=O)[O-])cc2)c1 (configuration not stated) | 11µM* | ? | -8% | -29 | -23%
CN(c1ccccc1)S(=O)(=O)c1cccc(NC(=O)COc2ccccc2)c1 | 10µM* | -8% | / | -9 | /
CC(=O)Nc1cccc(-c2csc(Nc3ccc(Cl)cn3)n2)c1 | 11µM* | 5% | ? | 95 | -4%
Cc1nn(CCC(N)=O)c2nc(-c3cccs3)cc(C(F)(F)F)c12 | 10µM* | ? | -27% | 39 | -9%
CC1(C)Oc2ccc3ccc(=O)oc3c2/C(=C/O)C1=O | -4% | -7% | -10% | -7 | i
CCn1c(SCC(=O)Nc2nc(-c3ccccc3)cs2)nnc1-c1ccccc1O | 11µM* | 35µM* | ? | 1 | /
COc1cccc(CNC(=O)c2oc3c(c2C)-c2nn(Cc4cccc(Cl)c4)cc2CC3)c1 | / | -23% | -10% | -92* | -18%
COc1ccc(OC)c2[nH]c(C(=O)N/N=C/c3ccccc3O)cc12 | 3.2µM* | ? | ? | -93* | ?
C[C@H]1CN([C@@H](C)CO)C(=O)Cc2cc(NC(=O)CCC(F)(F)F)ccc2O[C@H]1CN(C)Cc1ccc(-c2ccccc2)cc1 | ? | -25% | ? | 99 | 11µM*
C=CCOc1ccc(/C=C\c2nc(O)c([N+](=O)[O-])c(=O)[nH]2)cc1OC | 9% | -11% | / | / | /
O=C(NCCCN1CCOCC1)c1cc(-c2ccc(Cl)c(Cl)c2)on1 | 13µM* | 9% | -6% | -32 | -16%
O=C(CSc1nnc(CNC(=O)c2ccccc2)n1-c1cccc(Cl)c1)Nc1ccccc1F | / | -15% | 6% | -1 | -3%
S=C(NCCc1ccccc1)NC1CC1 | 7% | 10% | -4% | 24 | -13%
COC(=O)CCCC1=CC2=C(c3ccccc3)C(=O)C(C)(OC(=O)C3CCCC3)C(=O)C2=CN1C1CC1 (configuration not stated) | 5% | -10% | -8% | -61* | -5%
O=C(Nc1ccc2c(c1)OCCO2)C(c1ccncc1)n1c(=O)c(-c2cc3ccccc3[nH]2)nc2ccccc21 (configuration not stated) | / | 37% | ? | 48 | ?
COC(=O)c1cc2c(c3c4cc(OC)ccc4n(C(=O)c4ccccc4)c13)C(=O)N(Cc1ccco1)C2 | / | / | / | -24 | /
O=C(Nc1ccc(Br)cc1Cl)c1cnn2c1NC(=C1CC1)C=C2C(F)F | / | / | -8% | / | -10%
O=C(NC1CCN(Cc2ccccc2)CC1)c1ccc2c(c1)[nH]c(=O)n2Cc1ccc(F)cc1 | 2.5µM* | ? | ? | -86* | ?
O=C(C1CCCN(S(=O)(=O)c2ccc(Br)s2)C1)N1CCN(c2ccccc2)CC1 (configuration not stated) | 10µM* | ? | -23% | -13 | -17%
CC1CCCN(C(=O)COC(=O)c2cc([N+](=O)[O-])ccc2N2CCOCC2)C1 (configuration not stated) | 32µM* | -18% | -13% | -13 | i
CCCN1C(C(=O)c2ccccc2)=C(OC(=O)COc2ccc(C)cc2)c2ccccc2S1(=O)=O | / | 0% | ? | -91* | ?
COc1ccccc1N1CCN(S(=O)(=O)c2ccc(-c3ccno3)cc2OC)CC1 | / | -22% | -14% | -17 | -17%
O=C(c1cnn2c1NC(c1ccco1)CC2C(F)(F)F)N1CCN(c2cccc(Cl)c2)CC1 (configuration not stated) | 10µM* | ? | ? | -22 | /
SMILES | HCV inh | FMDV inh | VACV Venus inh | HCMV antiviral | Vaccinia mCherry
Cn1c(=O)n(CCc2ccccc2)c(=O)c2c1nc1n2CCN1c1ccc(Cl)cc1 | / | -10% | 1% | -38 | -7%
CN(CCO)c1nc(-c2cccs2)nc2ccccc12 | / | / | -8% | / | -12%
CC(C)CCN(C(=S)Nc1cccc(F)c1)C1CCN(C(C)C)CC1 | 11µM* | -21% | -22% | -32 | -22%
CC1=CC(C)(C)Nc2ccc(OC(=O)CN3C(=O)c4cccc5cccc(c45)C3=O)cc21 | ? | ? | 19% | -78* | -5%
Cc1ccc(NC(=O)Cc2ccc(Cl)c(Cl)c2)cc1S(=O)(=O)N(C)C | ? | 22µM* | -25% | -61* | -20%
COc1ccc(C2CC3(CC(C)(C)NC(=O)N3)Oc3cc(O)ccc32)cc1 (configuration not stated) | -12% | -1% | / | 9 | /
CN(C)c1c2ccccc2nc2c(F)c(F)c(F)c(F)c12 | ? | 28µM* | / | / | /
Cc1ccc(CNC(=O)c2nn(C)c3c2CS(=O)(=O)c2ccccc2-3)cc1 | -25% | -18% | -7%[7.34 µM] | -19 | -3%
O=C(NCc1cccs1)C(=O)NCC(c1ccco1)N1CCN(c2ccc(F)cc2)CC1 (configuration not stated) | 22µM* | ? | -11% | -32 | ?
COc1ccc2oc3cc(C)[n+]([O-])c(-c4ccc(C)cc4)c3c2c1 | ? | 25µM* | -21% | -93* | -11%
COc1ccc(NC(=O)c2ccc(-c3csc(C)n3)cc2)cc1 | 7.1µM* | -7% | 4% | ? | i
CC(C)CC1OC(C(C)C)Cc2[nH]c(=S)[nH]c(=O)c21 (configuration not stated) | / | 0% | 0.013µM* | ? | /
O=C(O)c1cc2c([nH]c1=O)CCCC2 | -1% | -16% | -10% | 44 | -7%
C#CCOCCOCCOCCNc1nc(N2CCN(C(=O)CCCCCCCCCCNC(=O)[C@@H](CCSC)n3cc(CCO)nn3)CC2)nc(N2CCN(C(=O)CCCCCCCCCCNC(=O)[C@H]([C@@H](C)CC)n3cc(CCCCN=C(N)N)nn3)CC2)n1 | ? | ? | 8.9µM* | / | ?
CCS(=O)(=O)c1ccc(C(=O)Nc2ccccc2)c(Cl)c1Cl | -9% | ? | -25% | -39 | /
N=c1c(C(=O)NCC2CCCO2)cc2c(=O)n3ccccc3nc2n1Cc1ccccc1Cl (configuration not stated) | ? | -23% | -5% | -101* | i
C[C@H](CO)N1C[C@H](C)[C@H](CN(C)S(C)(=O)=O)OCc2ccccc2-c2c(n(C)c3ccccc23)C1=O | / | 71% | -10% | 10 | 0%
Cn1c(-c2cccnc2)cc2c(Nc3cccc(C(F)(F)F)c3)nccc21 | / | / | / | -22 | /
O=c1[nH]c(=O)n(C2CC(O)C(CO)O2)cc1C(F)(F)F (configuration not stated) | / | 0% | -26% | / | 2µM*
CC(C)C(=O)NC(Nc1cccc2cccnc12)C(Cl)(Cl)Cl (configuration not stated) | ? | ? | -14% | -33 | -25%
COCCn1c(SCc2ccc(C(=O)OC)o2)nc2ccccc2c1=O | -14% | / | 0% | 25 | -9%
O=C(COCc1cc(-c2cccs2)on1)Nc1cccc(Cl)c1Cl | / | -19% | -5% | -6 | -3%
CCO[C@H]1OC(C(=O)NCc2ccccc2)=C[C@@H](c2ccc3c(c2)OCO3)[C@@H]1CCCO | -24% | -15% | -24% | -68* | i
COc1ccccc1NC(=O)c1cc2c(=O)oc3ccc(C)cc3c2s1 | / | -18% | -12%[7.34 µM] | -26 | -19%[7.34 µM]
Cc1sc2ncnc(N3CCN(CCOc4ccc(Cl)cc4)CC3)c2c1C | 10µM* | ? | / | -93* | /
CC(C)C[C@H](N)c1nnc(SCc2ccc(Cl)cc2Cl)o1 | / | -26% | 0% | 9 | -6%
